In all, about 2,300 compounds were measured (“relative growth”: median about 1, lowest 2% from about 0.046 on). Not all results are given here.
tested on: E. coli BW25113; test: relative growth (fraction of control); higher = less inhibition; settings: 50 µM

| SMILES | relative growth |
| --- | --- |
| CNCC(O)c1ccc(O)c(O)c1.O=C(O)C(O)C(O)C(=O)O (stereo not drawn) | 1.17 |
| CCOC(=O)C(CCc1ccccc1)NC(C)C(=O)N1CCCC1C(=O)O.O=C(O)C=CC(=O)O (stereo not drawn) | 1.07 |
| COCCCOc1cc(CC(CC(N)C(O)CC(C(=O)NCC(C)(C)C(N)=O)C(C)C)C(C)C)ccc1OC.O=C(O)C=CC(=O)O (stereo not drawn) | 0.978 |
| C#CCCCCCCCCCCCC(O)CC(O)CO.C=CCCCCCCCCCCCC(O)CC(O)CO (stereo not drawn) | 0.979 |
| COc1ccc(CN(CCN(C)C)c2ccccn2)cc1.O=C(O)C=CC(=O)O | 1.09 |
| CN1CCC(=C2c3ccccc3CCc3sccc32)CC1.O=C(O)CC(O)C(=O)O | 1.07 |
| CC(C)=CCCC(C)C1CCC2(C)C3=C(CCC12C)C1(C)CCC(O)C(C)(C)C1CC3 (stereo not drawn) | 0.918 |
| CCC1OC(=O)C(C)C(OC2CC(C)(OC)C(O)C(C)O2)C(C)C(OC2OC(C)CC(N(C)C)C2O)C(C)(O)CC(C)C(=O)C(C)C(O)C1(C)O (stereo not drawn) | 0.394 |
| C[N+]1(CCCCC[N+]2(C)CCCC2)CCCC1.O=C([O-])C(O)C(O)C(=O)O.O=C([O-])C(O)C(O)C(=O)O | 0.992 |
| OCC(O)C(O)C(O)CO (stereo not drawn) | 0.987 |
| CN(C)CCOC(C)(c1ccccc1)c1ccccn1.O=C(O)CCC(=O)O (stereo not drawn) | 0.787 |
| CN(C)CCC(c1ccccc1)c1ccccn1.O=C(O)C=CC(=O)O (stereo not drawn) | 0.966 |
| O=c1ccc2ccccc2o1 | 1.09 |
| CN(C)CCOC(c1ccc(Cl)cc1)c1ccccn1.O=C(O)C=CC(=O)O (stereo not drawn) | 0.986 |
| NC(CO)(CO)CO.O=C(c1ccccc1)c1ccc2n1CCC2C(=O)O (stereo not drawn) | 0.914 |
| CCN(CC)CCc1nc(-c2ccccc2)no1.O=C(O)CC(O)(CC(=O)O)C(=O)O | 0.968 |
| CC(C)NCC(O)COc1ccc(COCCOC(C)C)cc1.O=C(O)C=CC(=O)O (stereo not drawn) | 1.04 |
| CN1CCCC1CCOC(C)(c1ccccc1)c1ccc(Cl)cc1.O=C(O)C=CC(=O)O (stereo not drawn) | 1.01 |
| CN1CCCC1c1cccnc1.O=C(O)C(O)C(O)C(=O)O.O=C(O)C(O)C(O)C(=O)O (stereo not drawn) | 1.14 |
| C[N+](C)(C)CCO.Cn1c(=O)c2[n-]cnc2n(C)c1=O | 1.06 |
| CN(C)CCOc1ccc(C(=C(CCCl)c2ccccc2)c2ccccc2)cc1.O=C(O)CC(O)(CC(=O)O)C(=O)O | 0.722 |
| Cc1c(OCC(F)(F)F)ccnc1CS(=O)c1nc2ccccc2[nH]1 (stereo not drawn) | 1.01 |

| SMILES | relative growth |
| --- | --- |
| NCC(O)c1ccc(O)c(O)c1.O=C(O)C(O)C(O)C(=O)O (stereo not drawn) | 1.12 |
| CN(C)CCC(c1ccc(Br)cc1)c1ccccn1.O=C(O)C=CC(=O)O (stereo not drawn) | 1.04 |
| COc1ccc2c3c1OC1CC(O)C=CC31CCN(C)C2 (stereo not drawn) | 0.936 |
| CN1CCCN=C1C=Cc1cccc(O)c1.O=C(O)c1cc2ccccc2c(Cc2c(O)c(C(=O)O)cc3ccccc23)c1O | 1.1 |
| C=C1C2CCC3(C)C(c4ccoc4)OC(=O)CC13OC1CC(O)C(C)(C)C(CC(=O)OC)C12C (stereo not drawn) [3alpha-HYDROXY-3-DEOXYANGOLENSIC ACID METHYL ESTER] | 1.03 |
| OCC(O)C(O)CO (stereo not drawn) | 0.882 |
| Cl.NC(=O)CCC(N)C(=O)O (stereo not drawn) | 1.03 |
| CCN(CCCc1ccccc1)CCCc1ccccc1.O=C(O)CC(O)(CC(=O)O)C(=O)O | 0.881 |
| CN(C)CC(c1ccc(O)cc1)C1(O)CCCCC1.O=C(O)CCC(=O)O (stereo not drawn) | 1.14 |
| CC1=C(C(=O)O)N2C(=O)C(NC(=O)C(N)c3ccccc3)C2SC1 (stereo not drawn) | 1.03 |
| O=C(O)C=CC(=O)O.OCCOCCN1CCN(C2=Nc3ccccc3Sc3ccccc32)CC1 | 0.3 |
| CC1CC2C3CCC4=CC(=O)C=CC4(C)C3(F)C(O)CC2(C)C1(O)C(=O)CO (stereo not drawn) | 0.933 |
| C1CCC(C(CC2CCCCN2)C2CCCCC2)CC1.O=C(O)C=CC(=O)O (stereo not drawn) | 0.52 |
| CCN1CCCC1CNC(=O)c1cc(S(N)(=O)=O)ccc1OC (stereo not drawn) | 1.04 |
| CC12CCC(CC1)C(C)(C)O2 | 1.06 |
| Cc1ccccc1C(OCCN(C)C)c1ccccc1.O=C(O)CC(O)(CC(=O)O)C(=O)O (stereo not drawn) | 1.01 |
| COCCCCC(=NOCCN)c1ccc(C(F)(F)F)cc1.O=C(O)C=CC(=O)O | 0.949 |
| Nc1nc(N)nc(-c2cc(Cl)ccc2Cl)n1.O=C(O)C=CC(=O)O | 1.04 |
| CC(N)C(O)c1cccc(O)c1.O=C(O)C(O)C(O)C(=O)O (stereo not drawn) | 0.957 |
| Cc1ccc(S(=O)(=O)O)cc1.NC1CCN(c2nc3c(cc2F)c(=O)c(C(=O)O)cn3-c2ccc(F)cc2F)C1.O (stereo not drawn) | 0.0925 |
| C=CC1=C(C)c2cc3[nH]c(cc4nc(cc5[nH]c(cc1n2)c(C)c5CCC(=O)O)C(CCC(=O)O)=C4C)c(C)c3C=C | 2.63 |
| CNC(C)C1CCC(N)C(OC2C(N)CC(N)C(OC3OCC(C)(O)C(NC)C3O)C2O)O1.O=S(=O)(O)O (stereo not drawn) | 0.786 |

| SMILES | relative growth |
| --- | --- |
| Cc1cc(C=Cc2ccc3cc(N(C)C)ccc3[n+]2C)c(C)n1-c1ccccc1.O=C([O-])c1cc2ccccc2c(Cc2c(O)c(C(=O)O)cc3ccccc23)c1O | 0.996 |
| CC(C)Cc1ccc(C(C)C(=O)O)cc1 (stereo not drawn) | 0.933 |
| CCN(CC)C(=O)N1CCN(C)CC1.O=C(O)CC(O)(CC(=O)O)C(=O)O | 1.1 |
| O=C(O)c1cc2ccccc2c(Cc2c(O)c(C(=O)O)cc3ccccc23)c1O.OCCOCCN1CCN(C(c2ccccc2)c2ccc(Cl)cc2)CC1 | 1.17 |
| CC(CN(C)C)CN1c2ccccc2CCc2ccccc21.O=C(O)C=CC(=O)O (stereo not drawn) | 1.01 |
| CCCCCCCCCCCCCCCC(=O)NCCO | 1.06 |
| COC1C(C(=O)O)OC(C)C(O)C1O.COC1OC(C(=O)O)C(O)C(O)C1O (stereo not drawn) [ALGINIC ACID [Mol Wt ~200,000; monomers shown]] | 0.862 |
| CN1CCC(=C2c3ccccc3CC(=O)c3sccc32)CC1.O=C(O)C=CC(=O)O | 1.03 |
| C=CC1CN2CCC1CC2C(O)c1ccnc2ccc(OC)cc12.O=C(O)C(O)C(O)C(O)C(O)CO (stereo not drawn) | 0.949 |
| CC(=O)c1ccc2c(c1)N(CCCN(C)C)c1ccccc1S2.O=C(O)C=CC(=O)O | 0.983 |
| CC1OC(OC2C(O)CC(OC3C(O)CC(OC4CCC5(C)C(CCC6C5CC(O)C5(C)C(C7=CC(=O)OC7)CCC65O)C4)OC3C)OC2C)CC(O)C1O (stereo not drawn) | 1.13 |
| Cl.Cl.O=C(O)COCCN1CCN(C(c2ccccc2)c2ccc(Cl)cc2)CC1 (stereo not drawn) | 0.982 |
| C[N+](C)(C)CC(O)CC(=O)[O-] (stereo not drawn) | 0.989 |
| CCOC(=O)C1=C(COCCN)NC(C)=C(C(=O)OC)C1c1ccccc1Cl.O=S(=O)(O)c1ccccc1 (stereo not drawn) | 0.929 |
| COCCc1ccc(OCC(O)CNC(C)C)cc1.O=C(O)C(O)C(O)C(=O)O (stereo not drawn) | 1.17 |
| COC1C(O)C(O)C(O)C(O)C1O (stereo not drawn) | 0.97 |
| COc1cccc2c1C(=O)c1c(O)c3c(c(O)c1C2=O)CC(O)(C(=O)CO)CC3OC1CC(N)C(O)C(C)O1 (stereo not drawn) | 1.02 |
| Cn1c(=O)c2[nH]cnc2n(C)c1=O | 1.07 |
| CN1CCC(=C2c3ccccc3Sc3ccccc32)CC1.O=C(O)C=CC(=O)O | 0.967 |
| CC[N+](CC)(CC(=O)Nc1c(C)cccc1C)Cc1ccccc1.O=C([O-])c1ccccc1 | 1.01 |
| O=c1[nH]cc(F)c(=O)[nH]1 | 0.475 |
| COc1ccc(CC2c3cc(OC)c(OC)cc3CC[N+]2(C)CCC(=O)OCCCCCOC(=O)CC[N+]2(C)CCc3cc(OC)c(OC)cc3C2Cc2ccc(OC)c(OC)c2)cc1OC.O=S(=O)([O-])c1ccccc1.O=S(=O)([O-])c1ccccc1 (stereo not drawn) | 0.995 |

| SMILES | relative growth |
| --- | --- |
| CCN(CC)CCOc1ccc(C(=C(Cl)c2ccccc2)c2ccccc2)cc1.O=C(O)CC(O)(CC(=O)O)C(=O)O | 0.86 |
| CCOC(=O)Nc1ccc(NCc2ccc(F)cc2)nc1N.O=C(O)C=CC(=O)O | 0.989 |
| Cc1cc2nc3c(=O)[nH]c(=O)nc-3n(CC(O)C(O)C(O)COP(=O)([O-])O)c2cc1C.[Na+] (stereo not drawn) | 0.981 |
| CCC(C)C1OC2(CCC1C)CC1CC(CC=C(C)C(OC3CC(OC)C(OC4CC(OC)C(O)C(C)O4)C(C)O3)C(C)C=CC=C3COC4C(O)C(C)=CC(C(=O)O1)C34O)O2 (stereo not drawn) | 0.874 |
| CN(C)CCOC(c1ccccc1)c1ccccc1.Cn1c(=O)c2[nH]c(Cl)nc2n(C)c1=O | 0.0491 |
| Cn1c(=O)cc(N2CCCC(N)C2)n(Cc2ccccc2C#N)c1=O.O=C(O)c1ccccc1 (stereo not drawn) | 1.05 |
| O.OCC(O)C(O)C(OC1OC(CO)C(O)C(O)C1O)C(O)CO (stereo not drawn) | 0.993 |
| CC12CCC3c4ccc(O)cc4CCC3C1CC(O)C2O (stereo not drawn) | 1.07 |
| CC(CN(C)C)CN1c2ccccc2Sc2ccccc21.O=C(O)C(O)C(O)C(=O)O (stereo not drawn) | 0.971 |
| CC(=O)NCC(=O)O.CC(=O)NCC(=O)O.N=C(N)c1ccc(N=NNc2ccc(C(=N)N)cc2)cc1 | 1.01 |
| CCOCC(O)COc1ccc(NC(=O)CC[S+](C)C)cc1.Cc1ccc(S(=O)(=O)[O-])cc1 (stereo not drawn) | 1.09 |
| O=C(O)CC(O)(CC(=O)O)C(=O)O | 1.02 |
| CN(CCOc1ccc(CC2SC(=O)NC2=O)cc1)c1ccccn1.O=C(O)C=CC(=O)O (stereo not drawn) | 0.921 |
| CC(C)C(=O)Oc1ccc(CO)cc1C(CCN(C(C)C)C(C)C)c1ccccc1.O=C(O)C=CC(=O)O (stereo not drawn) | 0.804 |
| C[n+]1cc2c3c(ccc2c2ccc4cc5c(cc4c21)OCO5)OCO3.[Cl-] | 0.639 |
| CC(CCC(=O)O)C1CCC2C3C(O)CC4CC(O)CCC4(C)C3CCC12C (stereo not drawn) | 0.976 |
| CCOCCn1c(N2CCCN(C)CC2)nc2ccccc21.O=C(O)C=CC(=O)O.O=C(O)C=CC(=O)O | 1.11 |
| NCC1OC(OC2C(N)CC(N)C(OC3OC(CO)C(O)C(N)C3O)C2O)C(O)C(O)C1O.O=S(=O)(O)O (stereo not drawn) | 0.935 |
| CC(C)(C)NCC(O)COc1nsnc1N1CCOCC1.O=C(O)C=CC(=O)O (stereo not drawn) | 0.974 |
| CCCc1nn(C)c2c(=O)[nH]c(-c3cc(S(=O)(=O)N4CCN(C)CC4)ccc3OCC)nc12.O=C(O)CC(O)(CC(=O)O)C(=O)O | 0.963 |
| C[N+](C)(CCOc1ccccc1)Cc1ccccc1.O=C([O-])c1cc2ccccc2cc1O | 0.93 |
| COc1cccc2c1C(=O)c1c(O)c3c(c(O)c1C2=O)CC(O)(C(=O)CO)CC3OC1CC(N)C(O)C(C)O1.Cl (stereo not drawn) | 1.02 |

— published antibiotic growth screens (doi:10.1016/j.cell.2020.01.021)
